{"source": "PubChem BioAssay AID2330", "about": "(Broad Institute, 2010)", "note": "Hit rate of the full screen: of about 37,000 compounds, about 2,800 (7.6%) were called active. Inconclusive results (about 1%) are left out. The full list was thinned out, with actives kept by preference. Unmarked numbers belong to inactive results. Cut-off read from the data, not from the text of the source: active = inhibition above about 80%; inconclusive = no clear call, values can overlap the other calls; inactive = below that."}
{"assay": "NOMO-1 AML cell viability reduction, primary screen, STK33 inhibitor project, CellTiter-Glo luminescence (AID 2330)", "conditions": "NOMO-1 AML viability, 72 h, stronger effect = higher value, concentration not given here"}
{"smiles": "CC(C)NC(=O)Nc1ccc2c(c1)CC(=O)N([C@H](C)CO)C[C@@H](C)[C@@H](CN(C)C(=O)Nc1ccc3c(c1)OCO3)O2", "inhibition": "21.8%"}
{"smiles": "CNC[C@H]1Oc2ccc(NS(=O)(=O)c3ccc(F)cc3)cc2CC(=O)N([C@H](C)CO)C[C@H]1C", "inhibition": "-15.6%"}
{"smiles": "C[C@@H]1CN([C@@H](C)CO)C(=O)c2cccc(NC(=O)c3nc4ccccc4s3)c2O[C@@H]1CN(C)Cc1ccc(Cl)c(Cl)c1", "inhibition": "87.1% (active)"}
{"smiles": "Cc1ccc(S(=O)(=O)Nc2ccc3c(c2)C(=O)N([C@@H](C)CO)C[C@H](C)[C@@H](CN(C)Cc2ccc4c(c2)OCO4)O3)cc1", "inhibition": "24.6%"}
{"smiles": "COc1ccc(S(=O)(=O)Nc2ccc3c(c2)C(=O)N([C@H](C)CO)C[C@H](C)[C@@H](CN(C)Cc2ccc(-c4ccccc4)cc2)O3)cc1", "inhibition": "39.1%"}
{"smiles": "Cc1ccc(S(=O)(=O)Nc2cccc3c2O[C@@H](CN(C)S(=O)(=O)c2ccc(C)cc2)[C@H](C)CN([C@@H](C)CO)C3=O)cc1", "inhibition": "4.36%"}
{"smiles": "COc1cc(C(C)=O)ccc1OCC(O)Cn1nc(C)cc1C", "note": "(configuration not stated)", "inhibition": "10.2%"}
{"smiles": "C[C@@H]1CCCCO[C@H](CN(C)S(C)(=O)=O)[C@@H](C)CN([C@H](C)CO)C(=O)c2cc(NS(=O)(=O)c3ccc(Cl)cc3)ccc2O1", "inhibition": "4.39%"}
{"smiles": "C[C@@H]1CN([C@H](C)CO)C(=O)c2cc(NC(=O)Nc3ccc(F)cc3)ccc2O[C@@H]1CN(C)Cc1ccc(Cl)c(Cl)c1", "inhibition": "62.8%"}
{"smiles": "Cc1ccc2c(c1)CCCN2S(=O)(=O)c1cc(OCC(N)=O)c(C)cc1Cl", "inhibition": "93.4% (active)"}
{"smiles": "CCOC(=O)c1c(NC(=O)Cn2nc([N+](=O)[O-])c(Br)c2C)sc2c1CCCC2", "inhibition": "41.4%"}
{"smiles": "C[C@H](CO)N1C[C@H](C)[C@@H](CN(C)Cc2ccc3c(c2)OCO3)Oc2c(cccc2N(C)C)C1=O", "inhibition": "21.9%"}
{"smiles": "Cc1sc2ncnc(SCC(=O)Nc3ccccc3)c2c1-c1ccccc1", "inhibition": "26.6%"}
{"smiles": "C[C@H](CO)N1C[C@H](C)[C@@H](CN(C)S(=O)(=O)c2ccc(F)cc2)Oc2c(NC(=O)Nc3ccccc3)cccc2C1=O", "inhibition": "8.66%"}
{"smiles": "C[C@@H]1CN([C@@H](C)CO)C(=O)c2cc(NC(=O)Cc3ccccc3)ccc2O[C@@H]1CN(C)Cc1ccc(Oc2ccccc2)cc1", "inhibition": "112% (active)"}
{"smiles": "C[C@H](CO)N1C[C@H](C)[C@H](CN(C)Cc2ccncc2)Oc2ccc(NC(=O)Cc3cn(C)c4ccccc34)cc2CC1=O", "inhibition": "6.89%"}
{"smiles": "CC[N+]1=C(C)C(C)(C)c2cc(-c3ccccc3)ccc21", "inhibition": "123% (active)"}
{"smiles": "O=c1n(Cc2ccccc2)c2ccccc2n1Cc1ccccc1", "inhibition": "23%"}
{"smiles": "COC(=O)COc1cccc(NC(=O)c2cc(OC)c(OC)c(OC)c2)c1", "inhibition": "124% (active)"}
{"smiles": "Cc1ccnc(NC(c2cccc([N+](=O)[O-])c2)c2ccc3ccc(C)nc3c2O)c1", "note": "(configuration not stated)", "inhibition": "101% (active)"}
{"smiles": "C[C@H]1CN([C@@H](C)CO)C(=O)c2cccc(NS(=O)(=O)c3cn(C)cn3)c2O[C@@H]1CN(C)C(=O)Nc1ccc(F)cc1", "inhibition": "7.11%"}
{"smiles": "C[C@H](CO)N1C[C@H](C)[C@H](CN(C)CC2CC2)Oc2ccc(NS(=O)(=O)c3ccccc3)cc2CC1=O", "inhibition": "20.8%"}
